The values that follow come from PubChem BioAssay (EPA / NIEHS).

Calls of active or inactive are those of the source. Rule for the calls: active = hit-call score of the fitted dose curve at least 0.9, where 1 is the maximum; inactive = score below 0.9.

Read-out in the assay: Monokine induced gamma interferon (MIG), CXCL9 (gene 4283)
Briefly: BSK_hDFCGF_MIG: BioMAP Diversity Plus: hDFCGF Assay for Monokine induced gamma interferon (MIG) Biomarker Activity (AID 2283063). Particulars: primary human foreskin fibroblasts; actives raise or lower the signal. As for the experimental part: BSK_hDFCGF is a cell-based, multiplexed-readout assay that uses foreskin fibroblast, a human skin primary cell, with measurements taken at 24 hours after chemical dosing in a 96-well plate.BSK_hDFCGF_MIG is an assay component measured in the BSK_hDFCGF assay. It measures MIG antibody related to regulation of gene expression using ELISA technology.Data from the assay component BSK_hDFCGF_MIG was analyzed into 1 assay endpoint. This assay endpoint, BSK_hDFCGF_MIG, was analyzed with bidirectional fitting relative to DMSO as the negative control and baseline of activity. Using a type of binding reporter, gain or loss-of-signal activity can be used to understand changes in the signaling as they relate to the gene CXCL9. Furthermore, this assay endpoint can be referred to as a primary readout, because this assay has produced multiple assay endpoints where this one serves a signaling function. To generalize the intended target to other relatable targets, this assay endpoint is annotated to the cytokine intended target family, where the subfamily is chemotactic factor.
The levels of cell surface (or secreted, indicated by the prefix "s") biomarker endpoints were measured by ELISA. Overt cytotoxicity to cells in confluent adherent cultures (all systems other than the BT system) was assessed by measuring total protein levels using sulforhodamine B (SRB) staining in parallel cultures at the time of biomarker measurements, indicated as SRB endpoints. For proliferation assays for adherent cell types, individual cell types are cultured at sub-confluence and relative cell numbers quantified by SRB staining at time points optimized for each system (48 h: 3C and CASM3C systems; 72 h: BT and HDF3CGF systems; 96 h: SAg system). SRB was performed by staining cells with 0.1% SRB after fixation with 10% TCA and reading wells at 560 nm.Viability and proliferation of PBMC (T cells) was quantified by Alamar Blue reduction for the SAg and BT systems. For PBMC viability (referred to as PBMC Cytotoxicity within the assay endpoint names), cells were plated (75,000/well in a 96-well plate) and then chemical samples added for 1 h before addition of activators, SEB and TSST-1 (20 ng/mL final concentration each). Cells were incubated for 90 h. Then, Alamar Blue (20 uL/well) (Invitrogen, Cat DAL1100) was added for 6 h, and the plates were read with a fluorescence microplate reader at 546/580 nm (excitation/emission). For PBMC proliferation, cells were plated and activated as above but incubated for only 16 h prior to addition of Alamar Blue. Plates were read after 6 h.
Take `CCCCCCCC(=O)OC`: the outcome was inactive.
Turning to `CC(=O)S[C@H](C(=O)N[C@H]1Cc2ccccc2[C@H]2CCC[C@@H](C(=O)O)N2C1=O)C(C)C`, the outcome was inactive.
Take `Cc1occc(=O)c1O`: the outcome was inactive.
On the same count and under the same terms, next, `CSc1ccc(Oc2ccc(S(N)(=O)=O)cc2CN(C)C)cc1C`: “inactive”; `C=CCc1ccc(OC)c(OC)c1`: “inactive”; `O=C(O)c1cccnc1`: “inactive”.
Consider `C/C=C/C=C/C(=O)O`, for which the result was inactive.
Still for that read-out and setting: next, `CCOCCOCCO`: “inactive”; `O=C(Oc1ccccc1)c1cccc(C(=O)Oc2ccccc2)c1`: “inactive”; `CN(C)C(=O)NC1(c2ccccc2)CCN(CCC[C@]2(c3ccc(Cl)c(Cl)c3)CCCN(C(=O)c3ccccc3)C2)CC1`: “inactive”.
Take `CCCCc1nc2cccnc2n1Cc1ccc(-c2ccccc2-c2nnn[nH]2)cc1`: the outcome was inactive.
Still for that read-out and setting: next, `CN(C)CCCN(C)CCCN(C)C`: “inactive”; `CC(C)NCC(O)c1ccc(O)c(O)c1` (stereo not given): “inactive”; `CCCCC(CC)COP(=O)(OCC(CC)CCCC)OCC(CC)CCCC` (stereo not given): “inactive”.
For the compound `OCC(CO)n1cnc(-c2ccc(F)cc2)c1-c1ccnc(Oc2ccccc2)n1`, the result was inactive.
Still for that read-out and setting: next, `CN(C)C(=O)NC1(c2ccccc2)CCN(CC[C@@]2(c3ccc(F)c(F)c3)CN(C(=O)c3ccccc3)CCO2)CC1`: “inactive”; `CC(COCC(C)OC(=O)c1ccccc1)OC(=O)c1ccccc1` (stereo not given): “inactive”.
Take `O=C1CCCCC1`: the outcome was inactive.
As to `O=C1c2c(O)cccc2Cc2cccc(O)c21`, the AC50 is 15.7 µM (active).
On to `Cc1c(C)c2c(c(C)c1O)CCC(C)(COc1ccc(CC3SC(=O)NC3=O)cc1)O2` (stereo not given), for which the half-maximal activity concentration (AC50) was 20 µM (active).
As to `CC(N)=O`, the outcome was inactive.
Regarding `CC(=O)O[C@]1(C(C)=O)CC[C@H]2[C@@H]3C=C(Cl)C4=CC(=O)[C@@H]5C[C@@H]5[C@]4(C)[C@H]3CC[C@@]21C`, the result was inactive.
Same read-out and setting: next, `CS(=O)(=O)c1ccc([C@@H](C[C@H]2CCC(=O)C2)C(=O)Nc2cnccn2)cc1Cl`: “inactive”; `CCCC[C@H]1CN(CC2CCOCC2)C(=O)OC12CCN(C1(C)CCN(C(=O)c3c(C)ncnc3C)CC1)CC2`: “inactive”; `COC(=O)[C@H]1[C@H]2C[C@@H]3c4[nH]c5cc(OC)ccc5c4CCN3C[C@H]2C[C@@H](OC(=O)c2cc(OC)c(OC)c(OC)c2)[C@@H]1OC`: “inactive”.
Same read-out and setting: as for `CCCCCCC(C=O)=Cc1ccccc1`, the entry is “inactive”; as for `O=C(N[C@@H](c1ccccc1)[C@@H]1CCCCN1)c1cccc(C(F)(F)F)c1Cl`, “inactive”; as for `CC(=O)O`, “inactive”.
Still for that read-out and setting: next, `O=C1NC(=O)C(c2ccccc2)(c2ccccc2)N1`: “inactive”; `O=Cc1ccccc1C=O`: “inactive”; `C/C=C/c1ccc(OC)cc1`: “inactive”.
In the case of `CCCCC(CC)CO` (stereo not given), the outcome was inactive.
Take `O=C(O)CN(CC(=O)O)CC(=O)O`: the outcome was inactive.
Still for that read-out and setting: as for `CCC(C)N(C)C(=O)c1cc2ccccc2c(-c2ccccc2Cl)n1` (stereo not given), the entry is “inactive”; as for `O=C(NS(=O)(=O)/C=C/c1cccs1)c1ccc(F)cc1Br`, “inactive”.
On the same count and under the same terms, next, `COc1ccc(OC(F)(F)F)cc1CN[C@H]1CCCN[C@H]1c1ccccc1`: “inactive”; `CCc1nc(N)nc(N)c1-c1ccc(Cl)cc1`: “inactive”.
Still for that read-out and setting: as for `O=C1OC(c2ccc(O)cc2)(c2ccc(O)cc2)c2ccccc21`, the entry is “inactive”; as for `O=C(O)c1[nH]n(-c2ccc(S(=O)(=O)O)cc2)c(=O)c1N=Nc1ccc(S(=O)(=O)O)cc1`, “inactive”.
Turning to `Oc1ccc(O)cc1`, the concentration at half-maximal activity (AC50) was 18.7 µM (active).

In general, AC50 refers to the midpoint of the concentration-response curve, whichever way the signal moves.
